Source: the supplement of paper PMC11624193, “Coupling cellular drug-target engagement to downstream pharmacology with CeTEAM” (Nature Communications, 2024)
Counter-ions that a name gives are not always drawn. Values without a mark were called inactive.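 How the source made its calls: active = log2 fold change beyond 2 SD from the library mean after excluding viability outliers; inactive = within 2 SD.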

What follows are compounds tested against PARP1 L713F-nLuc biosensor (HCT116) (UniProt P09874) (assay: PARP1 L713F-nLuc/akaLuc ratio relative to DMSO control (biosensor stabilization) (fold change); higher = more PARP1 biosensor stabilization (target engagement / stabilizer), active = hit call of the paper). Details: stock concentration (mM; final µM = stock mM x 1): 10; 24 h.
PARP1 L713F-nLuc biosensor (HCT116), sequence (P09874 whole entry L713F, looked up): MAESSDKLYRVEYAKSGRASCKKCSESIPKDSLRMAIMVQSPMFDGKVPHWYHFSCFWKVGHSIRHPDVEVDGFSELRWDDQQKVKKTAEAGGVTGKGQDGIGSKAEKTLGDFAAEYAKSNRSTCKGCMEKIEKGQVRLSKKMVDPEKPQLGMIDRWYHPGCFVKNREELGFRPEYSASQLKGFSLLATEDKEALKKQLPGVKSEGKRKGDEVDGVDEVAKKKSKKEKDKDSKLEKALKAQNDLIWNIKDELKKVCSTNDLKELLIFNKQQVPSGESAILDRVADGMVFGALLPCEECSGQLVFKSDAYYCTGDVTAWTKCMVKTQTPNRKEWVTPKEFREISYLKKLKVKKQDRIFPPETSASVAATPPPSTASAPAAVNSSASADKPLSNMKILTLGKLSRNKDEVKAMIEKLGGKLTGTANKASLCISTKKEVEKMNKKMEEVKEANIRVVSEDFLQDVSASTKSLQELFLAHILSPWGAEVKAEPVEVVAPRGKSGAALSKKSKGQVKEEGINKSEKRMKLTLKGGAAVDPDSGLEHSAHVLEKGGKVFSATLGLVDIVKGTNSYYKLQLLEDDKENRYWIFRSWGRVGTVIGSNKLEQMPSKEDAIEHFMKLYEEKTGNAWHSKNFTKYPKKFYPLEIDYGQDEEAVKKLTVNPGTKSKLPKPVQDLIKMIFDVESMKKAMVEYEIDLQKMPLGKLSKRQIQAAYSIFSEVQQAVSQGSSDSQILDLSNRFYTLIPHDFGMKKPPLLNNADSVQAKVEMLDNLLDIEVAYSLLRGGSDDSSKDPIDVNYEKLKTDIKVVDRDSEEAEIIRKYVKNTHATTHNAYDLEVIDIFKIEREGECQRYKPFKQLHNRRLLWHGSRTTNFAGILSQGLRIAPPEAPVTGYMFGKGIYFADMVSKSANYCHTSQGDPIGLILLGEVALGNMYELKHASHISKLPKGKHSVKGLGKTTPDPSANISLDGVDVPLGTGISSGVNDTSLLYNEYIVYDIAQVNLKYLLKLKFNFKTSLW

| SMILES | PARP1 L713F-nLuc/akaLuc ratio |
| --- | --- |
| CCC1=C[C@@H]2CN(C1)Cc1c([nH]c3ccccc13)[C@@](C(=O)OC)(c1cc3c(cc1OC)N(C)[C@H]1[C@@](O)(C(=O)OC)[C@H](OC(C)=O)[C@]4(CC)C=CCN5CC[C@]31[C@@H]54)C2 [Vinorelbine Tartrate] | 0.576 |
| O=C(O)c1ccc(O)c2ncccc12 | 0.734 |
| CCCCCCCCc1ccc(CCC(N)(CO)CO)cc1 [Fingolimod (FTY720) HCl] | 0.577 |
| CNC(=O)c1cnc(NC(=O)C2CC2)cc1Nc1cccc(-c2ncc(F)cn2)c1OC | 0.696 |
| CCCOc1ccn2c(C(C)=O)cc(-c3cccc(OC)c3)c2c1 | 1.56 |
| COc1cc(C=CC(=O)O)cc(OC)c1O (stereo in doubt) [Sinapinic acid] | 0.83 |
| Cc1c(CN2CCC(Nc3ncnc4sc(CC(F)(F)F)cc34)CC2)ccc2c1cc(C#N)n2Cc1cn[nH]c1 | 0.806 |
